Laboratory results published in PubChem BioAssay (NCI).
About 83,000 compounds went through this panel and 20% of them were active in at least one assay; those are over-represented in the sample as a whole.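 48-hour exposure, single concentration, 96-well plates; percent growth endpoint where 0 means no net growth. Active: below 10.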 Active and inactive are the calls of the source.

Assays:
Assay in all cases: NCI-60 one-dose screen, 48 h (100 = growth as untreated, 0 = no growth, -100 = all killed)
Conditions in all cases: 10 µM unless noted
NCI-H23 lung = tested on: NCI-H23 lung
NCI-H226 lung = tested on: NCI-H226 lung
NCI-H322M lung = tested on: NCI-H322M lung
HOP-62 NSCLC = tested on: HOP-62 NSCLC
NCI-H460 lung = tested on: NCI-H460 lung
HOP-92 NSCLC = tested on: HOP-92 NSCLC
NCI-H522 lung = tested on: NCI-H522 lung
A549/ATCC NSCLC = tested on: A549/ATCC NSCLC
786-0 renal = tested on: 786-0 renal
COLO 205 colon = tested on: COLO 205 colon
DU-145 prostate = tested on: DU-145 prostate
K-562 leukemia = tested on: K-562 leukemia
MALME-3M melanoma = tested on: MALME-3M melanoma
MDA-MB-231 breast = tested on: MDA-MB-231 breast
RXF 393 renal = tested on: RXF 393 renal
SF-268 CNS = tested on: SF-268 CNS
SF-295 CNS = tested on: SF-295 CNS
SF-539 CNS = tested on: SF-539 CNS
UACC-257 melanoma = tested on: UACC-257 melanoma
M14 melanoma = tested on: M14 melanoma

Measured: growth

CCOC(=O)C#Cc1c(C(=O)OCC)nnn1[C@@H]1O[C@H](CO)[C@H]2OC3(CCCCC3)O[C@H]21
active: NCI-H522 lung -25.2% | COLO 205 colon -27.2% | K-562 leukemia 5.02% | RXF 393 renal 9.92%
inactive: NCI-H23 lung 93.9% | NCI-H226 lung 80.7% | NCI-H322M lung 98% | HOP-62 NSCLC 110% | NCI-H460 lung 98.5% | HOP-92 NSCLC 54.5% | A549/ATCC NSCLC 95.2% | 786-0 renal 66.9% | DU-145 prostate 52.1% | MALME-3M melanoma 55.1% | MDA-MB-231 breast 95.6% | SF-268 CNS 94.6% | SF-295 CNS 101% | SF-539 CNS 81.1% | UACC-257 melanoma 46.8% | M14 melanoma 59.4%

CCCCCCNC(=O)Oc1ccc(/C(=C(/C)Cc2ccc(OC)cc2)c2ccc(OCCCN(C)C)cc2)cc1
inactive: NCI-H23 lung 70.7% | NCI-H226 lung 90.5% | NCI-H322M lung 70.5% | HOP-62 NSCLC 76% | HOP-92 NSCLC 25% | NCI-H522 lung 36.4% | A549/ATCC NSCLC 31.9% | 786-0 renal 44.5% | DU-145 prostate 48.9% | MDA-MB-231 breast 32.6% | RXF 393 renal 31.2% | SF-268 CNS 60.8% | SF-295 CNS 10.5% | SF-539 CNS 40.7%
active: NCI-H460 lung -52.7% | COLO 205 colon -84% | K-562 leukemia -51.8% | MALME-3M melanoma -51.2% | UACC-257 melanoma -6.6% | M14 melanoma -63.9%

O=C(CCC(=O)N/N=C/c1ccccc1O)N/N=C/c1ccccc1O
inactive: NCI-H23 lung 61.2% | NCI-H226 lung 61.8% | NCI-H322M lung 29.3% | HOP-62 NSCLC 36.2% | NCI-H460 lung 44.4% | HOP-92 NSCLC 57.1% | NCI-H522 lung 51.8% | A549/ATCC NSCLC 62.6% | 786-0 renal 69.7% | COLO 205 colon 35.4% | DU-145 prostate 48.4% | K-562 leukemia 40.4% | MALME-3M melanoma 62.5% | MDA-MB-231 breast 49% | RXF 393 renal 58.9% | SF-268 CNS 33.2% | SF-295 CNS 89.6% | SF-539 CNS 30% | UACC-257 melanoma 76% | M14 melanoma 36.4%

O=C(CCc1nnc(Cn2cnc3nc[nH]c3c2=O)o1)c1nc2ncccc2[nH]1
inactive: NCI-H23 lung 97.4% | NCI-H226 lung 101% | NCI-H322M lung 92.3% | HOP-62 NSCLC 97.3% | NCI-H460 lung 105% | HOP-92 NSCLC 104% | NCI-H522 lung 94.3% | A549/ATCC NSCLC 98.1% | 786-0 renal 93.7% | COLO 205 colon 104% | DU-145 prostate 108% | K-562 leukemia 99.7% | MALME-3M melanoma 97.5% | MDA-MB-231 breast 94.7% | RXF 393 renal 102% | SF-268 CNS 96.1% | SF-295 CNS 101% | SF-539 CNS 95% | UACC-257 melanoma 105% | M14 melanoma 96.5%

Cc1cc(N)c2cc(NC(=O)/C=C\c3ccccc3Cl)ccc2n1
active: NCI-H23 lung -85.4% | NCI-H226 lung -70.7% | NCI-H322M lung -83.3% | HOP-62 NSCLC -71.5% | NCI-H460 lung -78.3% | HOP-92 NSCLC -69.5% | NCI-H522 lung -70.7% | A549/ATCC NSCLC -43.5% | 786-0 renal -81.3% | COLO 205 colon -65.9% | DU-145 prostate -92.8% | K-562 leukemia -31.9% | MALME-3M melanoma -76.2% | MDA-MB-231 breast -87.1% | RXF 393 renal -78.2% | SF-268 CNS -76.6% | SF-295 CNS -80.4% | SF-539 CNS -91.3% | UACC-257 melanoma -49.2% | M14 melanoma -70.9%

O=Nc1c(-c2c(O)[nH]c3ncccc23)[nH]c2ccccc12
inactive: NCI-H23 lung 69.7% | NCI-H226 lung 78.6% | NCI-H322M lung 30.7% | HOP-62 NSCLC 45.9% | NCI-H460 lung 52.2% | HOP-92 NSCLC 54% | NCI-H522 lung 47.6% | A549/ATCC NSCLC 46.6% | 786-0 renal 43.3% | COLO 205 colon 108% | DU-145 prostate 62.2% | K-562 leukemia 53.3% | MALME-3M melanoma 91% | MDA-MB-231 breast 78.6% | RXF 393 renal 29.4% | SF-268 CNS 66.2% | SF-295 CNS 94.9% | SF-539 CNS 50.3% | UACC-257 melanoma 92.6% | M14 melanoma 56.4%

Nc1c(C(=O)Nc2ccncc2)sc2nc3c(cc12)CCCCCC3
inactive: NCI-H23 lung 88.6% | NCI-H226 lung 80.4% | NCI-H322M lung 80.6% | HOP-62 NSCLC 96.6% | NCI-H460 lung 89.9% | HOP-92 NSCLC 67.1% | NCI-H522 lung 81.6% | A549/ATCC NSCLC 76.7% | 786-0 renal 74.6% | COLO 205 colon 104% | DU-145 prostate 93.2% | K-562 leukemia 64% | MALME-3M melanoma 108% | MDA-MB-231 breast 103% | RXF 393 renal 88.5% | SF-268 CNS 100% | SF-295 CNS 82.3% | SF-539 CNS 79.9% | UACC-257 melanoma 91.1% | M14 melanoma 100%

N#CC1=C(c2ccc(Cl)cc2)Nc2c(c(-c3ccc(Cl)cc3)nn2-c2ccccc2)C12C(=O)Nc1ccc(Cl)cc12 (stereo not given)
active: HOP-92 NSCLC -3.13%
inactive: NCI-H23 lung 42.3% | NCI-H226 lung 67% | NCI-H322M lung 83.3% | HOP-62 NSCLC 65% | NCI-H460 lung 35.5% | NCI-H522 lung 25.7% | A549/ATCC NSCLC 31% | 786-0 renal 59.1% | COLO 205 colon 51% | DU-145 prostate 76.6% | K-562 leukemia 24.3% | MALME-3M melanoma 77% | MDA-MB-231 breast 50.1% | RXF 393 renal 21.3% | SF-268 CNS 38.2% | SF-295 CNS 23.2% | SF-539 CNS 74.2% | UACC-257 melanoma 63.4% | M14 melanoma 41.9%

COc1ccc(C2=Nc3c/c(=C\c4c(O)[nH]c5ccc(Cl)cc45)ccc3=N2)cc1
active: COLO 205 colon -9.26% | RXF 393 renal -27.2%
inactive: NCI-H23 lung 52.1% | NCI-H226 lung 66.5% | NCI-H322M lung 81.9% | HOP-62 NSCLC 28.2% | NCI-H460 lung 43.5% | HOP-92 NSCLC 52.8% | NCI-H522 lung 29.3% | A549/ATCC NSCLC 62.5% | 786-0 renal 43.6% | DU-145 prostate 73.2% | K-562 leukemia 19.4% | MALME-3M melanoma 40.8% | MDA-MB-231 breast 42.7% | SF-268 CNS 53.4% | SF-295 CNS 29.6% | SF-539 CNS 59.9% | UACC-257 melanoma 54% | M14 melanoma 27.6%

CCOC(=O)c1c(C)nc2c(c1N)CC(=O)N2Cc1cc(F)cc(Cl)c1
inactive: NCI-H23 lung 81.8% | NCI-H226 lung 89.1% | NCI-H322M lung 107% | HOP-62 NSCLC 89.7% | NCI-H460 lung 98.1% | HOP-92 NSCLC 78.1% | NCI-H522 lung 66.8% | A549/ATCC NSCLC 82.8% | 786-0 renal 88.2% | COLO 205 colon 121% | DU-145 prostate 94.5% | K-562 leukemia 95.2% | MALME-3M melanoma 108% | MDA-MB-231 breast 87.5% | RXF 393 renal 92.4% | SF-268 CNS 95.8% | SF-295 CNS 85.9% | SF-539 CNS 94.2% | UACC-257 melanoma 82% | M14 melanoma 101%

CN1CCN(C(=O)OCc2ccc3c(Cl)cc(Cl)c(O)c3n2)CC1
inactive: NCI-H23 lung 59.6% | NCI-H226 lung 98.3% | NCI-H322M lung 60% | HOP-62 NSCLC 45.9% | NCI-H460 lung 66.8% | HOP-92 NSCLC 71.1% | NCI-H522 lung 79.6% | A549/ATCC NSCLC 62.5% | 786-0 renal 86.6% | COLO 205 colon 107% | DU-145 prostate 56.3% | K-562 leukemia 18.1% | MALME-3M melanoma 81% | MDA-MB-231 breast 90.5% | RXF 393 renal 71.3% | SF-268 CNS 53.3% | SF-295 CNS 45.3% | SF-539 CNS 66.2% | UACC-257 melanoma 89.3% | M14 melanoma 55.4%

CCc1n(Cc2ccc3ccccc3c2)cc[n+]1Cc1ccc2ccccc2c1
active: NCI-H23 lung -14.6% | NCI-H226 lung 6.75% | NCI-H460 lung 5.54% | HOP-92 NSCLC -31.4% | NCI-H522 lung -25.4% | COLO 205 colon -67.5% | K-562 leukemia 8.91% | MALME-3M melanoma -21.9% | MDA-MB-231 breast -18.9% | RXF 393 renal 1.07% | SF-295 CNS 6.3% | UACC-257 melanoma -38.2% | M14 melanoma -9.48%
inactive: NCI-H322M lung 44.3% | HOP-62 NSCLC 11.9% | A549/ATCC NSCLC 28.5% | 786-0 renal 35.7% | DU-145 prostate 23.8% | SF-268 CNS 12.5% | SF-539 CNS 12.6%

CC(C)n1cnc2c(=S)nc[nH]c21
inactive: NCI-H23 lung 114% | NCI-H226 lung 107% | NCI-H322M lung 112% | HOP-62 NSCLC 108% | NCI-H460 lung 111% | HOP-92 NSCLC 103% | NCI-H522 lung 105% | A549/ATCC NSCLC 126% | 786-0 renal 113% | COLO 205 colon 114% | DU-145 prostate 111% | K-562 leukemia 69.9% | MALME-3M melanoma 156% | MDA-MB-231 breast 118% | RXF 393 renal 121% | SF-268 CNS 101% | SF-295 CNS 90.1% | SF-539 CNS 99.6% | UACC-257 melanoma 120% | M14 melanoma 109%

O=C(c1ccc(-c2ccccc2)cc1)c1ccc([N+](=O)[O-])cc1
inactive: NCI-H23 lung 103% | NCI-H226 lung 98.5% | NCI-H322M lung 115% | HOP-62 NSCLC 111% | NCI-H460 lung 109% | HOP-92 NSCLC 90.6% | NCI-H522 lung 89.5% | A549/ATCC NSCLC 114% | 786-0 renal 99.9% | COLO 205 colon 111% | DU-145 prostate 121% | K-562 leukemia 69.8% | MALME-3M melanoma 163% | MDA-MB-231 breast 90.8% | RXF 393 renal 109% | SF-268 CNS 102% | SF-295 CNS 83.6% | SF-539 CNS 107% | UACC-257 melanoma 121% | M14 melanoma 94.5%
